# Measurements reported in PubChem BioAssay (EPA / NIEHS).
# The source made the active and inactive calls. Rule for the calls: active = hit-call score of the fitted dose curve at least 0.9, where 1 is the maximum; inactive = score below 0.9.
# Test: APR_HepG2_CellCycleArrest_1hr: Apredica 1-hour HepG2 Assay for Cell Cycle Arrest (AID 2282666)
# Conditions: high-content imaging, actives raise or lower the signal
# Description: APR_HepG2_1hr is a cell-based, multiplexed-readout assay that uses HepG2, a human liver cell line, with measurements taken at 1 hour after chemical dosing in a 384-well plate.APR_HepG2_CellCycleArrest_1hr is one of 10 assay component(s) measured or calculated from the APR_HepG2_1hr assay. It is designed to make measurements of cell phenotype, a form of morphology reporter, as detected with fluorescence intensity signals by HCS Fluorescent Imaging technology.Data from the assay component APR_HepG2_CellCycleArrest_1hr was analyzed into 1 assay endpoint. This assay endpoint, APR_HepG2_CellCycleArrest_1hr, was analyzed with bidirectional fitting relative to DMSO as the negative control and baseline of activity. Using a type of morphology reporter, measures of all nuclear dna for gain or loss-of-signal activity can be used to understand the signaling at the pathway-level as they relate to the gene . Furthermore, this assay endpoint can be referred to as a primary readout, because this assay has produced multiple assay endpoints where this one serves a signaling function. To generalize the intended target to other relatable targets, this assay endpoint is annotated to the cell cycle intended target family, where the subfamily is arrest.
# Cells were treated with dimethyl sulfoxide (DMSO) as a solvent control at a final concentration of 0.5% v/v or with compounds in DMSO with a resulting final DMSO concentration of 0.5% v/v. Compound treatment was done at concentrations of 0.39, 0.78, 1.56, 3.12, 6.24, 12.5, 25, 50, 100, and 200 uM in duplicate on each plate. Cells were treated with compounds for 1, 24, or 72 hr. Carbonyl […] m-chloro-phenylhydrazone (CCCP) and taxol were used as positive controls for mitochondrial function and cytoskeletal stability, respectively; DMSO served as the negative control for this experiment. Cells were fixed by the direct addition of 50 uL formaldehyde in Hank's Balanced Salt Solution (HBSS) to a final concentration of 3.7%. After incubation in the fixation medium for 30 min at room temperature (293-298 K), cells were rinsed twice with HBSS and treated with cell permeabilization buffer (16 uL of 0.5% Triton X-100) for 10 min at room temperature (293-298 K) before labeling. For mitochondrial membrane potential and mitochondrial measurements, pre-fixed cells were incubated with 50 uL of MitoTracker Red CMXRos (Invitrogen) at a concentration of 250 nM for 30 min before fixation. In the remaining cases, post-fixed cells were labeled by incubation with a multiplexed mixture of primary antibodies in HBSS for 60 min at room temperature (293-298 K) to detect immunoreactivity of c-Jun (1:500), phospho-histone H3 (1:100), phospho-histone H2A.x (1:200), p53 (1:400), alpha-tubulin (1:200) and Hoechst 33342 (2 ug/mL). Cells were labeled for multiplexed imaging on two separate plates: a) Hoechst 33342, MitoTracker Red, phospho-histone H3, and alpha-tubulin, and b) Hoechst 33342, phospho-histone H2A.x, and c-Jun. A final rinse with HBSS (50 uL) was performed before analysis. The primary and secondary antibodies for the proteins were phospho-histone H3 (rabbit anti-phospho-histone H3 and FITC-donkey anti-rabbit IgG), phospho-histone H2A.x (mouse anti-phospho-histone H2A.x and FITC-donkey anti-mouse IgG), c-Jun (rabbit anti-phospho-c-Jun and Cy3-donkey anti-rabbit IgG), p53 (sheep anti-p53 and Cy5-donkey anti-sheep IgG), alpha-tubulin (mouse anti-alpha-tubulin and Cy5-donkey anti-mouse IgG). These antibodies are available as the CellCiphr HepG2 assay kit (Millipore).Digital images of each well were captured using a Cellomics ArrayScan VTI (Thermo Scientific Cellomics) (0.8 NA objective, 0.63x optical coupler, and XF-93 filter set) at 20x magnification. The images were acquired using the autofocus feature of the ArrayScan instrument, which entails the following steps. First, the camera focuses on channel 1 (Hoechst 33342), where nuclei are identified. Second, a Z offset of 1 um is used for capturing mitochondria (MitoTracker Red). […]
row,Compound,outcome
1,C#CCC1=C(C)C(OC(=O)C2C(C=C(C)C)C2(C)C)CC1=O (stereo not given),inactive
2,Cc1nn(-c2cc(NS(C)(=O)=O)c(Cl)cc2Cl)c(=O)n1C(F)F,inactive
3,CCCSP(=O)(OCC)SCCC,inactive
4,Cc1cc(C2CC2)nc(Nc2ccccc2)n1,inactive
5,COc1cc(OC)nc(Sc2cccc(Cl)c2C(=O)O)n1,inactive
6,CCOC(=O)CC(SP(=O)(OC)OC)C(=O)OCC (stereo not given),inactive
7,CCOP(=O)(NC(C)C)Oc1ccc(SC)c(C)c1 (stereo not given),inactive
8,CCOP(=O)(SC(C)CC)N1CCSC1=O (stereo not given),inactive
9,COP(=O)(OC)OC(Br)C(Cl)(Cl)Br (stereo not given),inactive
10,CN(C)C(=O)Nc1cccc(C(F)(F)F)c1,inactive
11,O=c1ccc(=O)[nH][nH]1,inactive
12,CCc1cccc(CC)c1N(COC)C(=O)CCl,inactive
13,CCOP(=S)(OCC)OC(Cl)C(Cl)(Cl)Cl (stereo not given),inactive
14,CC(=NC#N)N(C)Cc1ccc(Cl)nc1,inactive
15,O=[N+]([O-])c1cc(C(F)(F)F)c(Cl)c([N+](=O)[O-])c1Nc1ncc(C(F)(F)F)cc1Cl,inactive
16,CON=C(C(=O)OC)c1ccccc1CON=C(C)c1cccc(C(F)(F)F)c1,inactive
17,Nc1nc(N)nc(NC2CC2)n1,inactive
18,CCOC(=O)COc1cc(-c2nn(C)c(OC(F)F)c2Cl)c(F)cc1Cl,inactive
19,CCCSP(=O)(OCC)Oc1ccc(Br)cc1Cl (stereo not given),inactive
20,COc1cccc(C(=O)NN(C(=O)c2cc(C)cc(C)c2)C(C)(C)C)c1C,inactive

row,Compound,outcome
1,CCOP(=S)(OCC)Oc1ccc([N+](=O)[O-])cc1,inactive
2,CNC(=O)Oc1cccc2c1OC(C)(C)O2,inactive
3,COP(=O)(NC(C)=O)SC (stereo not given),inactive
4,CCOP(=S)(OCC)Oc1cc(C)nc(C(C)C)n1,inactive
5,CC(C)[C@H](C(=O)O[C@H](C#N)c1cccc(Oc2ccccc2)c1)c1ccc(Cl)cc1,inactive
6,CC(C1CC1)C(O)(Cn1cncn1)c1ccc(Cl)cc1 (stereo not given),inactive
7,C[Si](Cn1cncn1)(c1ccc(F)cc1)c1ccc(F)cc1,inactive
8,CNc1cnn(-c2cccc(C(F)(F)F)c2)c(=O)c1Cl,inactive
9,CCCCOC(=O)c1ccccc1C(=O)O,inactive
10,CSC1=N[C@@](C)(c2ccccc2)C(=O)N1Nc1ccccc1,inactive
11,CCCCN(CC)c1c([N+](=O)[O-])cc(C(F)(F)F)cc1[N+](=O)[O-],inactive
12,N#CSCSC#N,inactive
13,CNC(=O)ON=C(C)SC,inactive
14,CCOP(=O)(OCC)Oc1cc(C)nc(C(C)C)n1,inactive
15,CC1=NNC(=O)N(/N=C/c2cccnc2)C1,inactive
16,C=C(C)[C@H]1Cc2c(ccc3c2O[C@@H]2COc4cc(OC)c(OC)cc4[C@@H]2C3=O)O1,inactive
17,C[N+]1(C)CCCCC1,inactive
18,O=C(O)c1cc(Oc2ccc(C(F)(F)F)cc2Cl)ccc1[N+](=O)[O-],inactive
19,CSc1nnc(C(C)(C)C)c(=O)n1N,inactive
20,CCc1cnc(C2=NC(C)(C(C)C)C(=O)N2)c(C(=O)O)c1 (stereo not given),inactive
